Test results: ChEMBL document CHEMBL3988442, “University of Dundee, Small-Polar-MMV Screening Library” (2021)
Screen size: about 69,000 compounds; about 10 (0.01%) showed an effect of 50% or more. The sample as a whole holds a higher share of strong results than the screen did.

The molecules below were run against ClpP1P2 (Mycobacterium tuberculosis (strain ATCC 25618 / H37Rv)) (UniProt P9WPC5+P9WPC3) (assay: in vitro assay to detect presence of AMC directly proportional to the activity of ClpP1P2. GHDDI collaboration.). Conditions: 50 µM.
Assay type: functional
Design: scale not given: direction of the effect not stated beside the values

Structure (SMILES)	Percent Effect
CCOCC1C[C@@H]2OCCN(C(=O)c3ccc[nH]3)[C@H]2C1 (stereo partly specified)	-16.1%
CO[C@H]1CN(Cc2ccc(C)o2)[C@@H]2CCCO[C@H]12	-4%
Cc1cc(C)n(CCCC(=O)N2CC[C@H]3NCCC[C@]3(CO)C2)n1	-5.5%
O=C1C[C@@H]2[C@H](CCN2Cc2ccco2)N1c1ccsc1	-3.07%
O=S(=O)(NC[C@]12COC[C@H]1CN(c1ncc(F)cn1)C2)C1CC1	-0.384%
O=C(c1ccoc1)N1CCO[C@@H]2CNC[C@@H]21	-6.03%
CCN1CC[C@@]2(C(=O)N3CCOCC3)CCN(C(=O)CC(C)C)CC[C@@H]12	-11.5%
Cc1nn(C)c(C)c1S(=O)(=O)N1C[C@@H]2C[C@@H](C)O[C@@H]2C1	-4.66%
COc1ccc(CN2CCCC2)cc1Oc1ccc2c(c1)CC(CN)O2 (stereo unspecified)	-30%
CCN1C[C@H]2CCN(C(=O)c3cc[nH]n3)CC[C@H]2S1(=O)=O	-1.84%
O=C(Nc1ccccc1-c1ccccc1)N1C[C@@H]2CNC[C@]2(C(=O)O)C1	4.15%
CNC(=O)[C@H]1C[C@@H]2CN(C(=O)Nc3ccccc3)C[C@H]1O2	-3.31%
Cc1nn(C)c(C)c1S(=O)(=O)N1CC[C@H]2O[C@@H](C)C[C@H]2C1	9.45%
CC(C)(C)c1ccc(CN2C[C@H]3C[C@H](O)C[C@H]3C2)c(OCC(N)=O)c1	2.62%
O=C(CCN1C[C@H]2CC[C@@H]1CN(c1ncccn1)C2)NCc1ccco1	-5.46%
COc1ccc(N2CCN(C(=O)[C@H]3[C@@H]4CNC[C@@H]43)CC2(C)C)cc1	-7.82%
COCCN1CCN(C(=O)c2ccccc2C(C)=O)[C@H]2CS(=O)(=O)C[C@H]21	-4.44%
Cc1nc2cc(C3CCN(Cc4cccc(F)c4F)C3)nn2c(O)c1C (stereo unspecified)	4.6%
Cc1nnc(N2C[C@@H](Oc3ccccn3)[C@H]3OCCC[C@H]32)s1	9.54%
CN(C)C(=O)[C@H]1CC[C@@H]2[C@@H](CCN2Cc2ccccn2)O1	-3.56%
CC(=O)N1CCC(c2cncc(N3CCCCCC3)n2)CC1	-8.81%
COc1ncccc1C(=O)N1CC[C@H]2C[C@@H](c3ccncn3)O[C@@H]2C1	-7.36%
CC(C)NC(=O)N1CCC2(CC1)CC[C@@]1(C(=O)N(C)C)CN(C)C[C@@H]21	-5.9%

Structure (SMILES)	Percent Effect
CC(C)=CCN1C[C@H]2CC[C@@H]1CN(CCC(=O)NCc1ccco1)C2	-17.3%
CCCN1CCN(C(=O)c2cnc(C)nc2)[C@H]2CS(=O)(=O)C[C@H]21	5.85%
Cc1cnc(N2C[C@H]3CCN(CC4CC4)C[C@H]3C2)nc1	-8.8%
Cn1cc(C(=O)NC[C@H]2OC[C@@H]3CCN(C4CCOCC4)C[C@@H]32)cn1	-8.58%
CNC(=O)[C@@H]1C[C@H]2CN(Cc3c(C)noc3C)C[C@H]2N1C(C)C	-4.22%
Cc1ccnn1CCC(=O)N1CCCC[C@]2(C)NC(=O)CCC[C@H]12	2.82%
Cc1ccnn1CCC(=O)N1C[C@H]2CC[C@@H]1CN(CC(=O)N(C)C)C2	10.3%
CN(C[C@H]1CN2CC[C@H]1C[C@@H]2CNC(=O)c1ccco1)c1ccccc1	3.33%
C[C@H]1C[C@H]2CN(C(=O)c3cccc4c3OCCO4)CC[C@H]2O1	-0.751%
COc1cc2c(cc1-c1nc3c(cnn3C(C)C(C)C)[nH]1)OCO2 (stereo unspecified)	-3.85%
CC(=O)N1CCC(c2cncc(N3CCOCC3)n2)CC1	55.4%
Cn1ccnc1CN1CCO[C@H]2C(CNC(=O)c3ccco3)CC[C@@H]21 (stereo partly specified)	0.912%
Cc1nc(-c2ccc(CC(=O)N3CCN(C(=O)C4CC4)CC3)cc2)cs1	7.62%
c1cnc(NC[C@@H]2CCC[C@@H]3CN(Cc4cccnc4)C[C@@H]32)nc1	9.72%
COc1cc2c(cc1-c1nc3c(cnn3C(C)C3CC3)[nH]1)OCO2 (stereo unspecified)	21.1%
Cc1ccc(CN2C[C@H]3CN(CC4CCN(C)CC4)C(=O)[C@H]3C2)s1	-7.79%
NS(=O)(=O)N1CCc2ccc(NC(=O)Cc3ccccc3F)cc21	21.3%
Cc1cccnc1[C@]1(O)CC[C@H]2CN(Cc3cccc(Cl)c3Cl)C[C@H]21	0.575%
Cn1cc(N2CC[C@@H]3CN(Cc4ccncc4)C[C@H]3C2=O)cn1	6.53%
CN1CCN(C(=O)C[C@@H]2COC[C@H]3CN(c4ccncn4)C[C@@H]23)CC1	-11.8%
O=C(Nc1ccccc1)[C@H]1CN2CC[C@H]1C[C@@H]2Cn1cc(CCO)nn1	-1.69%
Cc1noc([C@]23COC[C@H]2CN(Cc2cc(C)on2)C3)n1	14.7%
O=C(C1=CCCC1)N1C[C@@H]2COC[C@]2(COCC2CC2)C1	-3.2%
